Measurements taken from PubChem BioAssay (NCATS).
“And” between values parts separate entries of the source, which are not always exact repeats. Equal values may be shown once. Unmarked numbers belong to inactive results. Records with an inconclusive call do not appear. The source made the active and inactive calls. Unless noted, calls follow the shape of the dose curve; as a rule, active = well fitted curve in either direction with a large enough effect (not every such curve was filed as active); inconclusive = small, poorly fitted or top-dose-only effect, or another doubt; inactive = flat fitted curve, though single readings scatter.

Legend:
[1] = Stat Signaling Pathway (AID 446); conditions: ME-180 SIE beta-lactamase reporter, IL-6 stimulated, 5 h; at 17.2 µM (top of the series) unless noted;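 also: ME-180 cervical cancer cells given 40 pM IL-6 alongside compound; SIE-controlled beta-lactamase reporter measured as 460/530 nm FRET emission ratio; % is scaled to controls: 0 for no effect and ±100 for the full control effect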
In short: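 ME-180 cells carrying a SIE-driven beta-lactamase reporter are stimulated with 40 pM IL-6 for 5 h at 37C in the presence of compound. The 460/530 nm FRET substrate ratio is read after 2.5 h at RT. Data are normalised to 300 pM IL-6 and to 125 nM JAK inhibitor controls.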

[2] = target: Glucocorticoid receptor (Homo sapiens) (UniProt P04150); experiment: GR-GFP Redistribution (AID 450;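 active = compounds whose dose series gives a full or clear partial fitted curve of increased nuclear translocation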; also: potency is read from the fitted curve at half-maximal effect)
Glucocorticoid receptor (Homo sapiens), sequence (P04150 whole entry, looked up, the tested form may be a part): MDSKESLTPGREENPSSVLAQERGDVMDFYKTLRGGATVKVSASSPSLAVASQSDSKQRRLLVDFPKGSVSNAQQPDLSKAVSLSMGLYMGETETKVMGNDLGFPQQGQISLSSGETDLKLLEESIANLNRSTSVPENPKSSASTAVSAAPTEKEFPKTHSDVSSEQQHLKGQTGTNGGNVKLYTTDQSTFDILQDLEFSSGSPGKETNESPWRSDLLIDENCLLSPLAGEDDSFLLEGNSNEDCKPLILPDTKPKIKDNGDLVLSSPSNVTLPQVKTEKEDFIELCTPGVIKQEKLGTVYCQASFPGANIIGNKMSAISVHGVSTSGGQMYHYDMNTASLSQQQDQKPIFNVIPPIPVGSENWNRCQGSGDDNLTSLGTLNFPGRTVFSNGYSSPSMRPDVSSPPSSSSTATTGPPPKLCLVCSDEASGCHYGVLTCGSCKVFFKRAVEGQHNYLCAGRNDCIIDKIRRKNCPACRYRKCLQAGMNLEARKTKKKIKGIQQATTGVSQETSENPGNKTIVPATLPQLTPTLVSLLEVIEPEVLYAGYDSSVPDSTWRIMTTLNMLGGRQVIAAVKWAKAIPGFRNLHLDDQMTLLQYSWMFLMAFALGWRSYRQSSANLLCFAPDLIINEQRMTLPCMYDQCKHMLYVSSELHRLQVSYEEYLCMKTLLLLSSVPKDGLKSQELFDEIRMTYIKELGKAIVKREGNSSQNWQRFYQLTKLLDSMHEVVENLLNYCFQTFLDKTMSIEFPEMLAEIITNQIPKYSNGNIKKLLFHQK

[3] = target: Glucocorticoid receptor (Homo sapiens) (UniProt P04150); experiment: GR-EFC Redistribution (AID 451; calls by dose curve; also: potency is read from the fitted curve at half-maximal effect); conditions: CHO-K1 GR-EFC translocation, beta-gal luminescence, 2 h
In short: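 CHO-K1 cells stably expressing nuclear-localized β-gal enzyme acceptor and GR fused C-terminally to the enzyme donor fragment; ligand-driven nuclear translocation restores β-gal by complementation. Compounds titrated up to 46 uM final, 2 h at 37 °C; luminescence read.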

[4] = target: Mitogen-activated protein kinase 10 (Mus musculus) (UniProt Q61831); experiment: JNK3 AlphaScreen Assay (AID 530);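 also: kinase came from lysate of stimulated human HepG2 cells; signal reports phosphorylation of biotinylated GST-cJun 1-79 at Ser73 with 10 µM ATP; % is scaled to controls: 0 for no effect and ±100 for the full control effect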
In short: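 JNK3 came from HepG2 lysates pre-activated with IL-1beta and TNF-alpha and phosphorylated biotinylated GST-cJun (1-79) at 10 uM ATP, pH 7.6, room temperature. Compounds were titrated. AlphaScreen signal used anti-phospho-cJun (Ser73) antibody.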

[5] = target: 3',5'-cyclic-AMP phosphodiesterase 4B (Homo sapiens) (UniProt Q07343); experiment: qHTS Assay for Inhibitors of PDE-IV (AID 607; active = well fitted activation curve with a large enough effect in the main read-out, with a control signal flat, not every such curve was filed as active; also: % of control where 0% means no effect)
3',5'-cyclic-AMP phosphodiesterase 4B (Homo sapiens), sequence (Q07343 whole entry, looked up): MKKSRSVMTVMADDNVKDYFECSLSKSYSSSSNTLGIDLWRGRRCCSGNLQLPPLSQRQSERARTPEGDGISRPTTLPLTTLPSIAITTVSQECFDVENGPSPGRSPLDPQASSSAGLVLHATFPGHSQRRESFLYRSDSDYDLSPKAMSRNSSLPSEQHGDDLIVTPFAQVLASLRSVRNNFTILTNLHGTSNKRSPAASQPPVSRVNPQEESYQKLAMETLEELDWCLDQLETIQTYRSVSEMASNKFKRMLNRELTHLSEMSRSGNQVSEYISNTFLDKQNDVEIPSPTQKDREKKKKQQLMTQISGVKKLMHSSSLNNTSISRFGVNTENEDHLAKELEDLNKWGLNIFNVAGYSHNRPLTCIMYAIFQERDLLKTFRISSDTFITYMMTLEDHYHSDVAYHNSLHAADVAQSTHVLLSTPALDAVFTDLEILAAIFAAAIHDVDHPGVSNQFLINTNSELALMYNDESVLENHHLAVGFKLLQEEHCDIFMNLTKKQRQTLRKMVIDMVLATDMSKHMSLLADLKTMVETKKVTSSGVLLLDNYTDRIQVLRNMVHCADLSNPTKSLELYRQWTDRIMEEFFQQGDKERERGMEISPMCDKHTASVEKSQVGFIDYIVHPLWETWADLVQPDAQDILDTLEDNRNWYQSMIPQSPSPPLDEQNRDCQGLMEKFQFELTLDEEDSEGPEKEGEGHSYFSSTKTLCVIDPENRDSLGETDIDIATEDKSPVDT
In short: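 HEK293 ACTOne cells with CNG channel (1000/well), endogenous PDE4; membrane potential dye, compounds up to 22.9 uM final. Fluorescence Ex 535/Em 590; RO 20-1724 (100 uM final) as reference.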

[6] = target: Guanine nucleotide-binding protein G(i) subunit alpha-1 (Homo sapiens) (UniProt P63096); experiment: qHTS Assay for Inhibitors of RGS12 GoLoco Motif Activity (Green Fluorophore) (AID 879; active = well fitted curve in the direction sought with a large enough effect; an effect the other way counts as inactive or inconclusive;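 also: 0% = labeled peptide with Gαi1 and full inhibition = labeled peptide alone without protein; negative values mean loss of peptide binding seen as reduced polarization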)
Guanine nucleotide-binding protein G(i) subunit alpha-1 (Homo sapiens), sequence (P63096 whole entry, looked up): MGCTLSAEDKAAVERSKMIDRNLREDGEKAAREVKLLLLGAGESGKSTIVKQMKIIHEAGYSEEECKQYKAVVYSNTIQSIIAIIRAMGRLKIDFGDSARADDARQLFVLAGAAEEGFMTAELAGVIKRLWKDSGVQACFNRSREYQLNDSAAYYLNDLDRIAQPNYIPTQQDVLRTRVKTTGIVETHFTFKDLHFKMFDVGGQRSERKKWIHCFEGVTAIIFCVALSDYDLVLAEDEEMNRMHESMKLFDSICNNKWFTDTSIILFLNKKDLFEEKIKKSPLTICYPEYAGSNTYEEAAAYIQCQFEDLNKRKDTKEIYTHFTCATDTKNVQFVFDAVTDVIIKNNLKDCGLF
In short: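 Fluorescence polarization assay: 50 nM Gαi1 with 10 nM FITC-labeled RGS12 GoLoco peptide in 10 mM Tris pH 7.5, 150 mM NaCl, 0.1 mM GDP, 0.05% NP40, 10 min at room temperature with compound.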

[7] = qHTS Assay for Identification of Small Molecule Antagonists for Thrombopoietin (TPO) Signaling Pathway (AID 918; active = well fitted curve in the direction sought with a large enough effect; an effect the other way counts as inactive or inconclusive; also: potency is read from the fitted curve at half-maximal effect; nearly all actives have a fitted effect of over 60% in size); conditions: TPO-dependent cell signaling reporter, antagonist mode
In short: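 First, Ba/F3 reporter cells expressing human TPO receptor were held overnight without IL-3. Next, compound and 26 pM TPO were added. After 24 hrs incubation at 37 C, luciferase luminescence under the Glycoprotein IIb promoter was recorded.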

[8] = target: Pyruvate kinase (Leishmania mexicana) (UniProt Q27686); experiment: qHTS Validation Assay for Inhibitors of Leishmania Mexicana Pyruvate Kinase (AID 945; active = well fitted curve in the direction sought with a large enough effect; an effect the other way counts as inactive or inconclusive;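 also: 0% = DMSO only neutral control wells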)
Pyruvate kinase (Leishmania mexicana), sequence (Q27686 2-499 E452W): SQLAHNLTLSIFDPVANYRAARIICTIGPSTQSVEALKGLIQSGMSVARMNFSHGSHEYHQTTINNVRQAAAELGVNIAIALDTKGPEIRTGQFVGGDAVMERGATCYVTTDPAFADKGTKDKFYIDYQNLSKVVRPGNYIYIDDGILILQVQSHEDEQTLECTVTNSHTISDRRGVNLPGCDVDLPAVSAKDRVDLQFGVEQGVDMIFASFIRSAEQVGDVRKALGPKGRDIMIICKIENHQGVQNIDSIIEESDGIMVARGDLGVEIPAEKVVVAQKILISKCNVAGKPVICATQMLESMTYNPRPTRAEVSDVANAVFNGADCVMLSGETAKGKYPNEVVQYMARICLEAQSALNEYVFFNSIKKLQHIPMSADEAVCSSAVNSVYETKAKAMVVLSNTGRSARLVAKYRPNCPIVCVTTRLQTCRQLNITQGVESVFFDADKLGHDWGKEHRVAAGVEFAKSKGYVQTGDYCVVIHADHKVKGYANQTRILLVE
In short: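 Purified LmPYK (E451W mutant, 0.2 nM) was incubated 1 h at room temperature with 0.5 mM PEP and 0.1 mM ADP in 50 mM imidazole pH 7.2, 50 mM KCl, 7 mM MgCl2; ATP formed was read by PKLight luminescence, normalized to DMSO wells.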

[9] = target: Pyruvate kinase PKM (Homo sapiens) (UniProt P14618); experiment: qHTS Assay for Activators of Human Muscle Pyruvate Kinase (AID 954; active = well fitted curve in the direction sought with a large enough effect, not every such curve was filed as active;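 also: 0% = uninhibited enzyme and -100% = no enzyme or full thiadiazolimine inhibition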)
Pyruvate kinase PKM (Homo sapiens), sequence (P14618 whole entry, looked up): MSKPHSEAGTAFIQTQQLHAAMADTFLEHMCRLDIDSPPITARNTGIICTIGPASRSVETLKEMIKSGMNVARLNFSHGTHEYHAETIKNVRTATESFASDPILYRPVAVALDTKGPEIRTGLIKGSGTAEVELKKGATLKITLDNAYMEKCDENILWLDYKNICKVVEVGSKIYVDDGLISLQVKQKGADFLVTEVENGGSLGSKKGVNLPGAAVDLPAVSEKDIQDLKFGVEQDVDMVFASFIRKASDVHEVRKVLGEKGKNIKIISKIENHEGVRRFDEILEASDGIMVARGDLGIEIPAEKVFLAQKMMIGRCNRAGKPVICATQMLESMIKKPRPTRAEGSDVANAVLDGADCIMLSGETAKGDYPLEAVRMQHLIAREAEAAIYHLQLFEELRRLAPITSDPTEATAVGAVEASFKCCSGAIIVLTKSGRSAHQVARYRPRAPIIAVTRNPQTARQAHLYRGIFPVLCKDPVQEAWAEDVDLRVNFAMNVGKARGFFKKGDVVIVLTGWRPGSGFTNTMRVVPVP
In short: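 Purified human PKM2 (0.1 nM) with 0.5 mM PEP (Km) and 0.1 mM ADP in 50 mM imidazole pH 7.2, KCl, MgCl2, 1 h at room temperature; ATP formed read by coupled luciferase luminescence. Normalized to no-enzyme/110 uM thiadiazolimine inhibition; 0.3 nM enzyme column for activation.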

[10] = target: Alpha-galactosidase A (Homo sapiens) (UniProt P06280); experiment: Counterscreen for Glucocerebrosidase Inhibitors: qHTS Assay for Human alpha-Galactosidase at pH 4.5 (AID 992; active = well fitted curve in the direction sought with a large enough effect; an effect the other way counts as inactive or inconclusive; also: 0% is about no effect)
Alpha-galactosidase A (Homo sapiens), sequence (P06280 whole entry, looked up): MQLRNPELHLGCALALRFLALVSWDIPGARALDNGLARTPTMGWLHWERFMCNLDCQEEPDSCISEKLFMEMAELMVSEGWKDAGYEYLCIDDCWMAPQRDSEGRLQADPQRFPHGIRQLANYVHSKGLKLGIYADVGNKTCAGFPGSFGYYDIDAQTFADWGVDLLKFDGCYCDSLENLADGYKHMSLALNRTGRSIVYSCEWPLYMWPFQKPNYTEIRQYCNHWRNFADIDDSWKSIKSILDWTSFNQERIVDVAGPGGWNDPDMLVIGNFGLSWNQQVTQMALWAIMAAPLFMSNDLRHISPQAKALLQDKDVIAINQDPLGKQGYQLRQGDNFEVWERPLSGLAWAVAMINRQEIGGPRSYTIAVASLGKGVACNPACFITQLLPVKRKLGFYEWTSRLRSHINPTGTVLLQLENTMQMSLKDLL
In short: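 Human enzyme (2 nM) with 80 uM 4-methylumbelliferyl alpha-D-galactopyranoside in 50 mM citric acid, 0.005% Tween-20, pH 4.5, 20 min at room temperature. Compounds 0.7 nM–77 uM; fluorescence Ex 365/Em 440 after pH 10 stop; AC50 from Hill fits.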

[11] = qHTS Assay for Identification of Small Molecule Agonists for Hypoxia Response Element Signaling Pathway (AID 914; active = well fitted activation curve with a large enough effect in the signal ratio, with a control signal flat, not every such curve was filed as active; the % refers to the signal ratio; also: potency is read from the fitted curve at half-maximal effect); conditions: ME-180 (cervical carcinoma) HRE-bla reporter, beta-lactamase ratio, CoCl2, 17 h; activation: active compounds read high
In short: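 AC50 values come from titration-series %Activity, taken as the 460/530nm ratio of CCF4 fluorescence (excitation 405nm). CellSensor HRE-bla ME-180 cells were treated 17 hours at 37 C with compound plus an EC50 level of CoCl2.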

[12] = target: Muscarinic acetylcholine receptor M1 (Rattus norvegicus) (UniProt P08482); experiment: qHTS Assay for Antagonists of Acetylcholine Muscarinic M1 Receptor: Kinetic Measurement of Intracellular Calcium Response (AID 943; active = well fitted curve in the direction sought with a large enough effect; an effect the other way counts as inactive or inconclusive; also: nearly all actives have a fitted effect of over 75% in size; also: potency is read from the fitted curve at half-maximal effect)
Muscarinic acetylcholine receptor M1 (Rattus norvegicus), sequence (P08482 whole entry, looked up): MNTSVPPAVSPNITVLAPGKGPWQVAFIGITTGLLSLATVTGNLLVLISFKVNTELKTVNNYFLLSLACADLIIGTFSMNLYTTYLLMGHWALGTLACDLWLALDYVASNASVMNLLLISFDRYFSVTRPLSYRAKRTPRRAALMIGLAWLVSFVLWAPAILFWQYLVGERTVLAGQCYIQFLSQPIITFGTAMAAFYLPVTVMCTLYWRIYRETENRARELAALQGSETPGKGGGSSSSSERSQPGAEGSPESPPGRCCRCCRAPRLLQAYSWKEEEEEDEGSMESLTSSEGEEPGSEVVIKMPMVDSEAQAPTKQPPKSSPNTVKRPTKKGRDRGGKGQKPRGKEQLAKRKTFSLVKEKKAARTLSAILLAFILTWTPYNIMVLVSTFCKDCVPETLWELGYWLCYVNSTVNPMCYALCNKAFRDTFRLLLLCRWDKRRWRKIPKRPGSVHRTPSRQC
In short: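 Intracellular calcium flux, recorded with Fluo-4 in a kinetic plate reader, served as signal; the response to carbachol at EC80 (100 nM final) was taken as maximal over minimal fluorescence after a 10 min compound pre-incubation in rat M1-CHO cells.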

[13] = target: Muscarinic acetylcholine receptor M1 (Rattus norvegicus) (UniProt P08482); experiment: qHTS Assay for Antagonists of Acetylcholine Muscarinic M1 Receptor: Measurement of IP-One Response (AID 944; active = well fitted curve in the direction sought with a large enough effect; an effect the other way counts as inactive or inconclusive; also: potency is read from the fitted curve at half-maximal effect; nearly all actives have a fitted effect of over 75% in size)
In short: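 Steps: plate transfected CHO-M1 cells overnight; add test compound, 10 min; add carbachol (200 nM, EC80) in stimulation buffer with LiCl; incubate 30 min; add labelled IP1 tracer and anti-IP1 antibody in lysis buffer; read HTRF after 10 min.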

[14] = qHTS Assay for Identification of Small Molecule Antagonists for NFkB Signaling Pathway (AID 895; active = well fitted inhibition curve with a large enough effect in the signal ratio, with a control signal flat, not every such curve was filed as active; the % refers to the signal ratio; also: potency is read from the fitted curve at half-maximal effect)
In short: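 NFkB-bla ME-180 cervical carcinoma cells with beta-lactamase reporter under NFkB response element; compounds added, then TNF alpha at 10 pM final (EC50), 5 h at 37 C. LiveBLAzer substrate 2 h, room temperature; emission 460/530 nm at 405 nm excitation.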

COc1cccc(-c2nc(NC(C)(C)C)c3ccccc3n2)c1O
activity, negative = inhibition [1]: -74.9% (active) | Potency [2]: > 20.6 µM

CCCCN(CCCC)c1nc2ccccc2nc1C(C#N)C(=O)NCCCOC (stereo not drawn)
Potency [2]: > 20.6 µM

N#Cc1nc(-c2ccc(Cl)cc2)oc1N1CCCCC1
activity, negative = inhibition [1]: 2.4% | Potency [2]: > 20.6 µM

COCc1[nH]nc2c1C(c1sccc1C)C(C#N)=C(N)O2 (stereo not drawn)
activity, negative = inhibition [1]: -24.3% | Potency [2]: > 20.6 µM

N#CC1=C(SCc2ccccc2)NC2=C(C(=O)CCC2)C1c1ccc2c(c1)OCO2 (stereo not drawn)
activity, negative = inhibition [1]: -5.66% | Potency [2]: > 20.6 µM

COc1cc(C(=O)OCCN2CCCCC2)ccc1O
activity, negative = inhibition [1]: 4.68% | Potency [2]: > 20.6 µM

CC(C)Cc1nc(N2CCN(C(=O)c3ccco3)CC2)c(C#N)c2c1CCC2
activity, negative = inhibition [1]: -7.73% | Potency [2]: > 20.6 µM

COc1ccc(CNc2oc(COc3ccc(Cl)cc3)nc2C#N)cc1
activity, negative = inhibition [1]: -26.7% | Potency [2]: > 20.6 µM

COc1ccc(Nc2cc(C)nc(-n3nc(C)cc3C)n2)cc1
activity, negative = inhibition [1]: -13% | Potency [2]: > 20.6 µM

Nc1c2c(nc3ccccc13)N(c1ccccc1)CC2
activity, negative = inhibition [1]: 9.15% | Potency [2]: > 20.6 µM

COc1ccc(OC)c(NC(=O)CSC2=C(C#N)C(c3ccco3)C3=C(CCCC3=O)N2)c1 (stereo not drawn)
activity, negative = inhibition [1]: -3.42% | Potency [2]: > 20.6 µM

CCc1[nH]nc2c1C(c1ccc(Br)s1)C(C#N)=C(N)O2 (stereo not drawn)
activity, negative = inhibition [1]: -17.3% | Potency [2]: > 20.6 µM

C=CCOc1nc(-c2ccncc2)nc2ccccc12
activity, negative = inhibition [1]: 12.7% | Potency [2]: > 20.6 µM

CCN(CC)CCOC(=O)c1c(C)n(C)c2ccc(OC)cc12
activity, negative = inhibition [1]: 11.9% | Potency [2]: > 20.6 µM

CSc1ccc2c(c1)N(CC[C@H]1CCCCN1C)c1ccccc1S2
activity, negative = inhibition [1]: -7.21% | Potency [2]: > 46 µM and > 20.6 µM | Potency [3]: > 46 µM and > 20.6 µM | Potency [4]: inactive | Potency [5]: inactive | outcome [6]: inactive | Potency [7]: 12.6 µM (active) | Potency [8]: inactive | outcome [9]: inactive | outcome [10]: inactive

Cc1coc2c(O)cc3c(c12)OC1(N2CCCCC2)C(=O)NCCCC31 (stereo not drawn)
activity, negative = inhibition [1]: -21.8% | Potency [2]: > 20.6 µM

Cc1c(C)c2cc(Cl)c(O)c(CN3CCN(C)CC3)c2oc1=O
activity, negative = inhibition [1]: 11.1% | Potency [2]: > 20.6 µM | Potency [11]: 7.94 µM (active)

COC(=O)C1=C(C)NC(C)=C(C(=O)OCCN(C)Cc2ccccc2)[C@@H]1c1cccc([N+](=O)[O-])c1
activity, negative = inhibition [1]: -11.8% [at 38 µM] | Potency [2]: > 46 µM | Potency [3]: > 46 µM | outcome [6]: inactive | Potency [12]: 3.16 µM (active) | Potency [13]: 17.8 µM (active) | Potency [8]: inactive | outcome [9]: inactive | outcome [10]: inactive

N#C/C(=N\O)c1nc(-c2ccccc2)cs1
activity, negative = inhibition [1]: 9.7% | Potency [2]: > 20.6 µM

COc1ccc(C(=O)CCN2CCCCCC2)cc1
activity, negative = inhibition [1]: -28.1% | Potency [2]: > 20.6 µM

CC1(C)CC(=O)C2=C(C1)Oc1nc3ccccc3cc1C2C(C#N)C#N (stereo not drawn)
activity, negative = inhibition [1]: -93% (active) | Potency [2]: > 20.6 µM

CCOC(=O)c1[nH]c2ccc(Br)cc2c1NC(=O)CCN1CCC(C(=O)OCC)CC1
activity, negative = inhibition [1]: -11% | Potency [2]: > 20.6 µM

Cc1c(C)c2c(c(C)c1O)CC[C@@](C)(CN1CCN(c3cc(N4CCCC4)nc(N4CCCC4)n3)CC1)O2
activity, negative = inhibition [1]: 19.8% [at 38 µM] | Potency [2]: > 46 µM | Potency [3]: > 46 µM | Potency [5]: inactive | outcome [6]: inactive | Potency [7]: 10 µM (active) | Potency [8]: inactive | outcome [9]: inactive | outcome [10]: inactive

COC(=O)c1ccccc1NC=C1C(=O)OC2(CCCCC2)OC1=O
activity, negative = inhibition [1]: 2.6% | Potency [2]: > 20.6 µM

CCOC(=O)C1CCN(c2nc3ccccc3nc2C(C#N)C(=O)NCCc2ccccc2)CC1 (stereo not drawn)
activity, negative = inhibition [1]: -24.6% | Potency [2]: > 20.6 µM

COc1cccc(-c2nc(N3CCCCC3)c3ccccc3n2)c1O
activity, negative = inhibition [1]: -5.07% | Potency [2]: > 20.6 µM

CC(C)OC(=O)c1c2nc3ccccc3nc2n2c1[nH]c(=O)c1ccccc12
activity, negative = inhibition [1]: -17% | Potency [2]: > 20.6 µM

COC(=O)CC1=C(C(=O)OC)C(c2ccncc2)C(C#N)=C(N)O1 (stereo not drawn)
activity, negative = inhibition [1]: 0.288% | Potency [2]: > 20.6 µM

N#C[C@@H](Cc1ccc(O)c(O)c1)C(=O)N1CCc2ccccc21
activity, negative = inhibition [1]: 26% [at 38 µM] | Potency [2]: > 46 µM | Potency [3]: > 46 µM | Potency [5]: inactive | outcome [6]: inactive | Potency [14]: 10 µM (active) | Potency [12]: inactive | Potency [8]: inactive | outcome [9]: inactive | outcome [10]: inactive
